Results published in PubChem BioAssay (NCATS).
Inconclusive results are not listed. The source made the active and inactive calls. Unless noted, the call rests on the fitted dose curve; in most records, active means well fitted curve in the direction sought with a large enough effect; inconclusive means small, poorly fitted or top-dose-only effect, or another doubt; inactive means no such curve, though single readings can be large; an effect the other way counts as inactive or inconclusive.

Tests used:
[1] = qHTS Assay for Identification of Small Molecule Inducers of Hypoxia Response (AID 2120; active means well fitted curve in the direction sought with a large enough effect in the signal ratio, with a control signal flat, not every such curve was filed as active; the % refers to the signal ratio)
How it was run: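 HRE-beta-lactamase reporter in CellSensor HRE-bla ME-180 cells, 2500 cells/well in Opti-MEM with 0.5% dialyzed FBS; compounds tested as titration series, 17 h at 37 degrees C. CCF4 substrate 2.5 h at room temperature; AC50 from 460/530 nm ratio.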

[2] = target: Ferritin light chain (Equus caballus) (UniProt P02791); assay: qHTS Validation Assay for Identification of Novel General Anesthetics (AID 2323)
Chain of Ferritin light chain (Equus caballus) (P02791 2-175 limits assumed): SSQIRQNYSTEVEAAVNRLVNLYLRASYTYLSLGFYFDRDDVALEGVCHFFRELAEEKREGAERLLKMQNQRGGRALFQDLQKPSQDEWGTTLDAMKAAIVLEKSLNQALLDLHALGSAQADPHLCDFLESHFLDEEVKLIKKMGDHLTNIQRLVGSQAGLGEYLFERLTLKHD
How it was run: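 Competitive displacement of profluorescent 1-aminoanthracene (1-AMA, 50% saturated solution in PBS) from 10 uM horse-spleen apoferritin. Compounds incubated 10 min at room temperature; fluorescence read at 380 nm excitation/535 nm emission, normalized to free 1-AMA and complex, fitted with four-parameter Hill equation.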

[3] = target: RecQ-like DNA helicase BLM (Homo sapiens) (UniProt P54132); assay: qHTS Validation Assay for Inhibitors of Bloom's syndrome helicase (BLM) (AID 2364)
How it was run: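 50 nM BLM preincubated 15 min at room temperature with compound in pH 8.0 Tris buffer containing 2.5 ug/ml poly(dI-dC); started with 200 nM TAMRA/BHQ-2 forked duplex and 2 mM ATP (final). Unwinding read as TAMRA fluorescence increase, two reads 2 h apart.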

[4] = Validation screen for small molecules that induce DNA re-replication in MCF 10A normal breast cells (AID 463097); further: nearly all actives have a fitted effect of over 60% in size
How it was run: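 Readout: Hoechst nuclear fluorescence intensity, 405 ex / 500-530 em, by scanning plate imager; re-replication scored as increase in nuclei with elevated DNA content. Cells exposed to compound 48 hr, 37 C, 5% CO2 beforehand.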

[5] = Quantitative high throughput screen for delayed death inhibitors of the malarial parasite plastid, 96 hour incubation (AID 488745); further: nearly all actives have a fitted effect of over 70% in size
How it was run: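 P. falciparum carrying an integrated firefly luciferase reporter, grown in erythrocytes (2% hematocrit, 0.1% parasitemia final) in RPMI 1640/0.5% Albumax, was exposed to compound for 96 h (two generations) at 37 C, 5% CO2. Luminescence decrease indicated growth inhibition.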

[6] = Quantitative high throughput screen for delayed death inhibitors of the malarial parasite plastid, 48 hour incubation (AID 488752); further: nearly all actives have a fitted effect of over 65% in size
How it was run: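 Erythrocytes infected with P. falciparum carrying an integrated firefly luciferase reporter (2% hematocrit, 0.1% parasitemia final) were exposed to compounds in RPMI 1640/0.5% Albumax for 48 h at 37 C, 5% CO2. Growth inhibition was scored as reduced luminescence.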

[7] = Cytometric Cell-Based qHTS for Inhibitors of the mTORC1 Signaling Pathway in MEF (Tsc2-/-, p53-/-) Cells (AID 2660);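 further: percent of cells above a phospho-rpS6 to PI ratio cutoff in each well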
How it was run: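 Readout: Alexa-488 phospho-rpS6 (Ser235/236) intensity divided by PI intensity, thresholded against 7.5 nM rapamycin wells and reported as % positive cells. PI cell count served as the viability measure. Compound exposure was 24 hrs at 37 degree Celsius.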

[8] = High Content Imaging Cell-Based qHTS for Inhibitors of the mTORC1 Signaling Pathway in MEF (Tsc2-/-, p53-/-) Cells (AID 2666); conditions: at 38.3 µM (top of the series);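 further: percent of cells scored positive for phospho-rpS6 Ser235/236 immunostaining by imaging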
How it was run: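 Phospho-rpS6 (Ser235/236) immunofluorescence, normalized and scored as % positive cells using rapamycin and DMSO controls, was read in empty-vector Tsc2-/-, p53-/- MEFs after 24 h compound exposure at 37 C; propidium iodide counted cells.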

[9] = High Content Imaging Cell-Based qHTS for Inhibitors of the mTORC1 Signaling Pathway in MEF Cells (AID 2667);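 further: Tsc2-/- p53-/- MEFs stably re-expressing wild-type Tsc2 exposed 24 h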
How it was run: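 WT MEFs (Tsc2-/-, p53-/- re-expressing Tsc2), in DMEM + 10% FBS, were treated with compound for 24 h at 37 C. Cells were then fixed and stained for phospho-rpS6 Ser235/236 with propidium iodide as cell count. Values are % positive cells, with thresholds set against rapamycin-treated cells.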

[10] = Cytometry Cell-Based qHTS for Inhibitors of the mTORC1 Signaling Pathway in MEF cells (AID 2668);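 further: Tsc2-/- p53-/- mouse embryonic fibroblasts stably re-expressing wild-type Tsc2; percent cells positive for phospho-rpS6 Ser235/236 relative to propidium iodide stain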
How it was run: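 WT MEFs (Tsc2-/-, p53-/- stably re-expressing WT Tsc2) in DMEM + 10% FBS received compounds 24 hrs after plating, for 24 hrs at 37 degree Celsius. Fixed cells stained with Alexa-488 anti-phospho-rpS6 Ser235/236 and propidium iodide; laser-scanning cytometry read-out.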

[11] = target: Ubiquitin carboxyl-terminal hydrolase 2 (Homo sapiens) (UniProt O75604); assay: qHTS Validation Assay for Inhibitors of Ubiquitin-specific Protease USP2a Using CHOP2 as the Reporter (AID 463106)
Chain of Ubiquitin carboxyl-terminal hydrolase 2 (Homo sapiens) (O75604 whole entry, looked up): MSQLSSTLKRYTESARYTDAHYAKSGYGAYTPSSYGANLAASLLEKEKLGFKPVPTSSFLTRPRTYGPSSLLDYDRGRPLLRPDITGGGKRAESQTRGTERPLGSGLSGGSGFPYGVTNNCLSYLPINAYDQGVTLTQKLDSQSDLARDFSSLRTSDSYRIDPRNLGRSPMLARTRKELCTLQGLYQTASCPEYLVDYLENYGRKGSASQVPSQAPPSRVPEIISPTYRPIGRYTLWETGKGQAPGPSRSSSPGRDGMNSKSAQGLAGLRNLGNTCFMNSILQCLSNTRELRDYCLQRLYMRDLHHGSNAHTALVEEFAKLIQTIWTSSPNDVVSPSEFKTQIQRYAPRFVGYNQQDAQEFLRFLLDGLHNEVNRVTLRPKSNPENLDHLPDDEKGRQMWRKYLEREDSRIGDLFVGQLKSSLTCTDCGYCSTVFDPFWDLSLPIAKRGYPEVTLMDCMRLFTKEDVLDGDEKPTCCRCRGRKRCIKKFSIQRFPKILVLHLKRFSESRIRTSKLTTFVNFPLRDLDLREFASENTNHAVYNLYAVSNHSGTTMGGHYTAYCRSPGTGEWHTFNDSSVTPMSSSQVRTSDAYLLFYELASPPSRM
How it was run: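 USP2 core (10 nM final) was preincubated with compound 30 min at RT in pH 8.0 Tris/CaCl2/beta-ME/CHAPS buffer. Ub-CHOP2 and reporter substrate (25 nM final each) were then added, with fluorescence (Ex 485/Em 531) read after 60 min. Data were normalized to NEM full inhibition and fitted to concentration-response curves.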

[12] = target: DNA polymerase III PolC-type (Bacillus subtilis (strain 168)) (UniProt P13267); assay: qHTS Validation Assay for the Inhibitors of DNA Replication in Gram-Positive Bacteria (AID 485295);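 further: PicoGreen fluorescence of double-stranded DNA made on primed circular M13 template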
Chain of DNA polymerase III PolC-type (Bacillus subtilis (strain 168)) (P13267 whole entry, looked up): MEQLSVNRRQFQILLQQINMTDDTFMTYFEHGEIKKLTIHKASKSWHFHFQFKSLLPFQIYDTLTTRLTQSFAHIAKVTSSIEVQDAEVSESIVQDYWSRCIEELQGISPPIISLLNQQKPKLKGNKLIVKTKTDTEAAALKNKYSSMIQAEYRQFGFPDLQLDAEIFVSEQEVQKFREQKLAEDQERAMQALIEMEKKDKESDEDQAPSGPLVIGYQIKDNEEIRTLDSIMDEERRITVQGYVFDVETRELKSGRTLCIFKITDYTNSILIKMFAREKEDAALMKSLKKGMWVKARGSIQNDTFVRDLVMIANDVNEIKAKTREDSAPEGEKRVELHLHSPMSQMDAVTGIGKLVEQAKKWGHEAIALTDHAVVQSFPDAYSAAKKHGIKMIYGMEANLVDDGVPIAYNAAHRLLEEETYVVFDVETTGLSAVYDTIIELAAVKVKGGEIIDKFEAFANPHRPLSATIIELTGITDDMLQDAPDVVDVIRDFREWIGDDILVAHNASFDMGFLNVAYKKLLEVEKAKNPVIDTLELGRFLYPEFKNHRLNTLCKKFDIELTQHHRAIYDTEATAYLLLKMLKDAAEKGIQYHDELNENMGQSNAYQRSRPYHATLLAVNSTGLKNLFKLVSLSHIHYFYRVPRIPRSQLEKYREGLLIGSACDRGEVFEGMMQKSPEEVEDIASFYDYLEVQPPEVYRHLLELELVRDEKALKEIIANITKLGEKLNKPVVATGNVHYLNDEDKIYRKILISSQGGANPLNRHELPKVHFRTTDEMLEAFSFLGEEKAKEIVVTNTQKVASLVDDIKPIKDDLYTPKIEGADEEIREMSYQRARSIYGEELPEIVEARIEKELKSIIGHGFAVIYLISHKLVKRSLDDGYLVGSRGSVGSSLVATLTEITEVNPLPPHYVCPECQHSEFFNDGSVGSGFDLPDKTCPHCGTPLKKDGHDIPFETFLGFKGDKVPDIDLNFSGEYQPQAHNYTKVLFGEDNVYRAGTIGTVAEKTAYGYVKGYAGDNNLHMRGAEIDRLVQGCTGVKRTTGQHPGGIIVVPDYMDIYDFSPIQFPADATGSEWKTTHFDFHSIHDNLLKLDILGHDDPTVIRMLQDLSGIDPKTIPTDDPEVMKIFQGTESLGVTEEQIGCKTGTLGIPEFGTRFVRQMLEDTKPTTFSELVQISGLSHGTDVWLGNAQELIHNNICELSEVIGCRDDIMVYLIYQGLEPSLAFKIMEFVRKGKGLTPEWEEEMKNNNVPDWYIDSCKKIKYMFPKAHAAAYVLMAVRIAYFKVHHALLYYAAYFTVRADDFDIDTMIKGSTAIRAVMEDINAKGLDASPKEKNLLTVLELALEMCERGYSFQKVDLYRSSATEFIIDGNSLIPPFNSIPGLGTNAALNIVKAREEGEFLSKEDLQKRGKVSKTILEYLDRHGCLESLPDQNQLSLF
How it was run: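 Reconstituted B. subtilis holoenzyme (Pol III, beta clamp, SSB, primase) was preincubated with compound at room temperature, then given single-stranded circular M13Gori plus dNTPs and NTPs. EDTA-containing PicoGreen stopped the reaction, and dsDNA product was read by fluorescence.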

[13] = target: Tumor susceptibility gene 101 protein (Homo sapiens) (UniProt Q99816); assay: qHTS Validation Assay for Iinhibitors of HIV-1 Budding by Blocking the Interaction of PTAP/TSG101 (AID 485342; calls by dose curve)
Chain of Tumor susceptibility gene 101 protein (Homo sapiens) (Q99816 whole entry, looked up, the tested form may be a part): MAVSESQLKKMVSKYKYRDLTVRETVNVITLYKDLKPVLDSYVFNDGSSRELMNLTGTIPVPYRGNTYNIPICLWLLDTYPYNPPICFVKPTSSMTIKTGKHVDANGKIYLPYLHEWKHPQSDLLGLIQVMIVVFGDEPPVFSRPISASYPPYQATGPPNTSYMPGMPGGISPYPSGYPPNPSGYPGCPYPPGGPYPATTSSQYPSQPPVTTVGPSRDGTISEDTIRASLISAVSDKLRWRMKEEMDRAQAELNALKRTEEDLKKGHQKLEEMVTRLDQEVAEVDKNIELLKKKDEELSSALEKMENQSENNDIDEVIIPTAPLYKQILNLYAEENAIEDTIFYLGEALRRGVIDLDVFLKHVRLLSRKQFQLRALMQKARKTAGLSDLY
How it was run: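 Tsg101 binding domain (10 uM final) in pH 7.5 HEPES/NaCl/Tween 20/EDTA/TCEP buffer was mixed with pin-transferred compounds, then FITC-labeled PTAP peptide (50 nM final) was added; after 20 min at r.t., fluorescence polarization was read.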

[14] = qHTS Validation Assay to Find Inhibitors of Chronic Active B-Cell Receptor Signaling (AID 485345; active means well fitted curve in the direction sought with a large enough effect in the main read-out, with a control signal flat, not every such curve was filed as active)
How it was run: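 TMD8 ABC-DLBCL cells stably carrying doxycycline-inducible IkappaBalpha–green luciferase fusion plus unfused red luciferase; compounds 46 uM to 3 nM, 4 h at 37C with doxycycline. Corrected green/red luminescence ratio normalized to 10 uM MG-132 and basal cell wells; curves fitted.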

[15] = target: Thioredoxin reductase 1, cytoplasmic (Rattus norvegicus) (UniProt O89049); assay: qHTS Assay for Substrates of Mammalian Selenoprotein Thioredoxin Reductase 1 (TrxR1) (AID 488772);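 further: NADPH fluorescence in the first read after selenite addition and not the 8 min delta; a drop in NADPH fluorescence below the no-compound background marks a TrxR1 substrate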
Chain of Thioredoxin reductase 1, cytoplasmic (Rattus norvegicus) (O89049 whole entry, looked up): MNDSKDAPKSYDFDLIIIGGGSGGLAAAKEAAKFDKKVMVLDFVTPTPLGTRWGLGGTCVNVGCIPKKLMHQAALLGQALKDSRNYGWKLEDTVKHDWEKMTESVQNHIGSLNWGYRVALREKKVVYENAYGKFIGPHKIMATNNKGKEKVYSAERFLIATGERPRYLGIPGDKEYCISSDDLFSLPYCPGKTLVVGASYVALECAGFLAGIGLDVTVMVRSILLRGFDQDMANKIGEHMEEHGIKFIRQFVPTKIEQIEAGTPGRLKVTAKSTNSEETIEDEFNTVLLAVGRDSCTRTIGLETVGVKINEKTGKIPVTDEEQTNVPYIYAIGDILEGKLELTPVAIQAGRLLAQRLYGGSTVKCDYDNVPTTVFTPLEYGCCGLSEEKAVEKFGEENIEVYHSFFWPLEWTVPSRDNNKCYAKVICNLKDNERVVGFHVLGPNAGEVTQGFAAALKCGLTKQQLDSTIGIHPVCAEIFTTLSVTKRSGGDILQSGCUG
How it was run: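 Quantitative HTS in Tris-HCl buffer at pH 7.5 with EDTA and Tween-20, using rat TrxR1, 400 uM NADPH and 400 uM selenite (final). A fall in initial NADPH fluorescence relative to background marked substrate behaviour.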

[16] = target: Thioredoxin reductase 1, cytoplasmic (Rattus norvegicus) (UniProt O89049); assay: qHTS Assay for Inhibitors of Mammalian Selenoprotein Thioredoxin Reductase 1 (TrxR1) (AID 488773);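 further: drop in NADPH fluorescence over an 8 min run after selenite addition; nearly all actives have a fitted effect of over 40% in size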
How it was run: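 Steps: enzyme (90 nM) plus NADPH (400 uM final), 5 min at ~22 deg C; compound added, 15 min; selenite (400 uM final) added; fluorescence followed for 8 min. Concentration-response curves derived from the normalized delta values.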

[17] = target: Flap endonuclease 1 (Homo sapiens) (UniProt P39748); assay: qHTS Validation Assay for the Inhibitors of Human Flap endonuclease 1 (FEN1) (AID 488816)
Chain of Flap endonuclease 1 (Homo sapiens) (P39748 whole entry, looked up): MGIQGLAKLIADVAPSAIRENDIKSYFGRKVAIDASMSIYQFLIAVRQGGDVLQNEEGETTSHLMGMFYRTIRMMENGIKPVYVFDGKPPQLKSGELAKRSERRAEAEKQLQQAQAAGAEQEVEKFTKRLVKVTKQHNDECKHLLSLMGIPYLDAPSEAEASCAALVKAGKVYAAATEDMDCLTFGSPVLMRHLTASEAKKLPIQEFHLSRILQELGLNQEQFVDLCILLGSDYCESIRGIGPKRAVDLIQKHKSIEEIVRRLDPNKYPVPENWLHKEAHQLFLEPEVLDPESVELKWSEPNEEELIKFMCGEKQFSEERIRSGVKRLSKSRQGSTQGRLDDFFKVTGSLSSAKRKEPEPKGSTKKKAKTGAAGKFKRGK
How it was run: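 Human FEN1 (10 nM) preincubated 15 min at room temperature with compounds, then flap DNA substrate added at 50 nM final. Fluorescence read at 0 and 15 min; concentration-response fitted with four-parameter Hill equation.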

[18] = target: Beta-2 adrenergic receptor (Homo sapiens) (UniProt P07550); assay: qHTS validation assay of beta-arrestin-biased ligands of beta2-adrenergic receptor (AID 485366)
Chain of Beta-2 adrenergic receptor (Homo sapiens) (P07550 whole entry, looked up): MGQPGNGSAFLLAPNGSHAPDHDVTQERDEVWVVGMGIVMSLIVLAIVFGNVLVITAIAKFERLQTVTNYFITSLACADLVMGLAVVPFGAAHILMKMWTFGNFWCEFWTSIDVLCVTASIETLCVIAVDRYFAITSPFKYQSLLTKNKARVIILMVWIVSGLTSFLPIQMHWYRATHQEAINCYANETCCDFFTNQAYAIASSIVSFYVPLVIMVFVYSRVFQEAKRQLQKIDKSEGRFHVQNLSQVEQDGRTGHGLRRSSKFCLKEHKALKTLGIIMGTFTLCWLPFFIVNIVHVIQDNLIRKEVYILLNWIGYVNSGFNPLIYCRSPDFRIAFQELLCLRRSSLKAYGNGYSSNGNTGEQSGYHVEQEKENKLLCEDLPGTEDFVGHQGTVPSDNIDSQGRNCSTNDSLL
How it was run: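 Tango cells (recombinant beta2-AR with recombinant beta-arrestin; recruitment releases tTA driving luciferase) were treated with compounds titrated up to 46 microM for 18 hr at 37 degrees C. Luminescence gave %Activity, and concentration-response curves were curve-classified.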

[19] = target: ATP-dependent 6-phosphofructokinase (Trypanosoma brucei brucei) (UniProt O15648); assay: qHTS Validation Assay to Find Inhibitors of T. brucei phosphofructokinase (AID 485368); conditions: T. brucei PFK enzyme assay, qHTS 7-point titration; at 57.5 µM (top of the series)
Chain of ATP-dependent 6-phosphofructokinase (Trypanosoma brucei brucei) (O15648 whole entry, looked up): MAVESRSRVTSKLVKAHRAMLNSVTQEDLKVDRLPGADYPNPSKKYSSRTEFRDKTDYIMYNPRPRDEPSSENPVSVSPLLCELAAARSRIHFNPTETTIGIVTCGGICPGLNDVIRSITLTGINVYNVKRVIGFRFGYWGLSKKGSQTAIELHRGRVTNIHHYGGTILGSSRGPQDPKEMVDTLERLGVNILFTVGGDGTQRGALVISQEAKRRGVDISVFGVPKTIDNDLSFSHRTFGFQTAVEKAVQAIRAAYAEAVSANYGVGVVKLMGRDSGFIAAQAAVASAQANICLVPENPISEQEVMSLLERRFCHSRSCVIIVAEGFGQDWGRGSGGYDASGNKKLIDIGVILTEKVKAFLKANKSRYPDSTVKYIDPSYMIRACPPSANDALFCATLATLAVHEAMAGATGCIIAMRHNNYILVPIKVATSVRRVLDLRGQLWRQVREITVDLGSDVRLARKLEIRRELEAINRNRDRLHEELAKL
How it was run: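 Compounds (up to 57 uM, titration series) were pinned into substrate buffer, then 1.25 nM PFK added; after 45 min at room temperature, ADP product was quantified by ADP-Glo luminescence and concentration-response curves fitted.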

Measured: outcome

CCOc1ccccc1C(N)=O
inactive: [1]

COc1ccc(C(=O)c2ccccc2)c(O)c1
inactive: [1]

CC(=O)OCC1=C(C(=O)O)N2C(=O)[C@@H](NC(=O)CSc3ccncc3)[C@H]2SC1
inactive: [2] | [3] | [4] | [5] | [6]

OC[C@H]1O[C@@H]2O[C@H]3[C@H](O)[C@@H](O)[C@@H](O[C@H]4[C@H](O)[C@@H](O)[C@@H](O[C@H]5[C@H](O)[C@@H](O)[C@@H](O[C@H]6[C@H](O)[C@@H](O)[C@@H](O[C@H]7[C@H](O)[C@@H](O)[C@@H](O[C@H]8[C@H](O)[C@@H](O)[C@@H](O[C@H]1[C@H](O)[C@H]2O)O[C@@H]8CO)O[C@@H]7CO)O[C@@H]6CO)O[C@@H]5CO)O[C@@H]4CO)O[C@@H]3CO
inactive: [1]

CCCCC(CC)COC(=O)c1ccc(N(C)C)cc1 (configuration not stated)
inactive: [1]

C/C=C/c1ccc(O)c(OC)c1
inactive: [1]

CC(C)(C)NC[C@H](O)COc1nsnc1N1CCOCC1
not listed: [1] | [2] | [3] | [4] | [5] | [6] | [18] | [19]
inactive: all other assays above

CN=C(N)NCCC[C@H](N)C(=O)O
not listed: [1] | [2] | [3] | [4] | [5] | [6]
inactive: all other assays above

CCOc1ccc(NC(C)=O)cc1
inactive: [1]

COc1cc([C@H]2Oc3cc([C@H]4Oc5cc(O)cc(O)c5C(=O)[C@@H]4O)ccc3O[C@@H]2CO)ccc1O
inactive: [1]

O=C(O)c1ccc(S(=O)(=O)N(Cl)Cl)cc1
inactive: [1]
